“And” between values parts separate entries of the source, which are not always exact repeats. Identical values can stand only once. Inconclusive results are not listed. Unmarked numbers belong to inactive results. The source made the active and inactive calls. The call rests on the fitted dose curve; in most records, active means well fitted inhibition curve with a large enough effect in the signal ratio in the repeat runs; inconclusive means weak or mixed curves, or effect the other way; inactive means flat fitted curve, though single readings scatter; the % refers to the signal ratio.
On the % scale 0 is the no-effect control and ±100 the full control effect; potency means the concentration at half of the fitted maximal effect.

This assay in a line: qHTS assay for small molecule disruptors of the mitochondrial membrane potential (AID 720635). The note with it: HepG2 mitochondrial membrane potential, Mito-MPS dye ratio; series mostly up to 83.2 µM; ratio activity, negative = MMP loss: at the top concentration. The text has this:
U.S. Tox21 Program National Center for Advancing Translational Sciences [NCATS] NIH Chemical Genomics Center [NCGC] U.S. Environmental Protection Agency [EPA] National Institutes of Environmental Health Sciences [NIEHS] National Toxicology Program [NTP] U.S. Food and Drug Administration [FDA] Tox21 Assay Overview: Mitochondrial membrane potential (MMP), one of the parameters for mitochondrial function, is generated by mitochondrial electron transport chain that creates an electrochemical gradient by a series of redox reactions. This gradient drives the synthesis of ATP, a crucial molecule for various cellular processes. Measuring MMP in living cells is commonly used to assess the effect of chemicals on mitochondrial function. […] The dye accumulates in the mitochondria of healthy cells as aggregates, with red fluorescence. The mitochondrial potential collapses and the dye can no longer accumulate in the mitochondria and remains in the cytoplasm in monomers, with green fluorescence.
Tox21 Assay Protocol Summary: 2,000 HepG2 cells in 5 uL/well were dispensed into black, clear-bottom 1536-well plates using a Multidrop Combi (Thermo Scientific) dispenser. The assay plates were incubated overnight at 37C to allow cells to attach to the wells, followed by the transfer of 23 nL compound or DMSO vehicle by a pin tool (Kalypsys). The plates were incubated for 1 hr at 37C and 5% CO2, followed by the addition of 5 uL of 2X Mito-MPS dye (BD Biosciences) into each well using Flying Reagent Dispenser (Aurora Discovery) and then following 30 min incubation at 37C. Fluorescence intensity (490nm excitation and 535nm emission for monomers; and 540nm excitation and 590nm emissions for aggregates) was measured using an Envision plate reader.
For `Nc1ccc(Br)cc1`, the “ratio activity, negative = MMP loss” value was 6.92%.

On to `CCNc1nc(NC(C)(C)C)nc(SC)n1`, for which the Potency is 27.3 µM (active).

In the case of `CN(N=O)c1ccccc1`, the “ratio activity, negative = MMP loss” value was 3.68% [at 95.3 µM].

`ClCc1cccnc1`: the Potency entry is “inactive”.

`CCCCCCCCCCCC#N`: the “ratio activity, negative = MMP loss” value is -3.02% [at 95.3 µM].

For `COC(=O)NC(=S)Nc1ccccc1NC(=S)NC(=O)OC`, the Potency entry was “inactive”.

As to `O=[N+]([O-])c1ccc(Oc2ccc(Cl)cc2Cl)cc1`, the Potency was 54.8 µM (active) and 30.6 µM (active).

For the molecule `CCOP(OCC)OCC`, the “ratio activity, negative = MMP loss” value was 18.3% [at 95.3 µM].

`Nc1ccccc1C(=O)O`: the Potency result was “inactive”.

As for `O=C1CCCN1`, the “ratio activity, negative = MMP loss” value is 10.2%.

Regarding `COC(=O)NS(=O)(=O)c1ccc(N)cc1`, the “ratio activity, negative = MMP loss” value was 15% [at 95.3 µM].

`CNC(=O)Oc1ccccc1OC(C)C`: the Potency result was “inactive”.

Take `Clc1ccccc1Cl`: the “ratio activity, negative = MMP loss” value was 11.6%.

With `O=C(O)c1ccccn1`, the “ratio activity, negative = MMP loss” value was -24.5%.

On to `CCCN(CCC)N=O`, for which the Potency result was “inactive”.

Take `C=CCO`: the “ratio activity, negative = MMP loss” value is -4.85%.

On to `CCCCN(CC)C(=O)SCCC`, for which the Potency result is “inactive”.

On to `CC(C)OC(=O)Nc1cccc(Cl)c1`, for which the Potency was 47.9 µM (active) and 24.3 µM (active).

For `CC(NC(C)(C)C)C(=O)c1cccc(Cl)c1` (stereo not given), the “ratio activity, negative = MMP loss” value was 14.8%.

In the case of `c1ccc(-c2ccccc2)cc1`, the “ratio activity, negative = MMP loss” value was -10.8% [at 95.3 µM].

As to `CC(=O)C=C(C)C`, the Potency result is “inactive”.

For the molecule `O=c1[nH]c2ccccc2c(=O)o1`, the Potency entry was “inactive”.

For the molecule `c1ccc2c(c1)Oc1ccccc1O2`, the Potency entry was “inactive”.

In the case of `ClCCBr`, the Potency entry was “inactive”.

Regarding `C=C(C)CCl`, the Potency result is “inactive”.

Regarding `CCCCCOC(=O)c1ccccc1C(=O)OCCCCC`, the “ratio activity, negative = MMP loss” value is -7.89%.

Regarding `CC(C)NC(=O)N1CC(=O)N(c2cc(Cl)cc(Cl)c2)C1=O`, the Potency result was “inactive”.

On to `C#CCN(C)[C@H](C)Cc1ccccc1`, for which the “ratio activity, negative = MMP loss” value was 5.83%.

With `O=NN1CCCC1`, the Potency entry was “inactive”.

Regarding `CCC(C)(CC)c1cc(NC(=O)c2c(OC)cccc2OC)on1`, the Potency is 27.4 µM (active) and 20.9 µM (active).

Turning to `CCOC(=O)c1ccccc1C(=O)OCC`, the Potency entry was “inactive”.

`CC(C)C1(C)N=C(c2nc3ccccc3cc2C(=O)O)NC1=O` (stereo not given): the “ratio activity, negative = MMP loss” value was 6.98% [at 95.3 µM].

`Nc1ccc(Oc2ccc(N)cc2)cc1`: the Potency result is “inactive”.

In the case of `CC(C)(Cl)Cl`, the Potency entry is “inactive”.

For `CN(C)CCO`, the Potency result was “inactive”.

As for `O=c1[nH]c(=O)[nH]c(=O)[nH]1`, the “ratio activity, negative = MMP loss” value is 10.1%.

`OC(O)C(Cl)(Cl)Cl`: the “ratio activity, negative = MMP loss” value was 13.9%.

As to `CCCCCCCCCl`, the Potency entry was “inactive”.

Take `CC(C)=C[C@@H]1[C@@H](C(=O)OCc2coc(Cc3ccccc3)c2)C1(C)C`: the Potency was 23.7 µM (active).

Consider `CC(Br)C(=O)O` (stereo not given), for which the Potency entry was “inactive”.

The record behind these values is PubChem BioAssay (Tox21).
